Compound activity deposited in PubChem by National Center for Advancing Translational Sciences (NCATS).
3T3 cytotox: Cytotoxic Profiling in NIH 3T3 Cell Line of Diverse Libraries Using Quantitative High-Throughput Screening; NIH 3T3 viability, CellTiter-Glo ATP luminescence, 48-72 h; Potency, µM (top dose mostly 96.7 µM), without a hit: at the top dose activity change, negative = cytotoxicity, usual class: inhibitors; 94,000 compounds, 4.3% hits; further: nearly all actives have a fitted effect of over 55% in size
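Viability of NIH 3T3 cells after 48 or 72 hr compound treatment at 37 °C was assessed by CellTiter-Glo, with luminescence imaged following a 10 min room-temperature step.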
HEK cytotox: Cytotoxic Profiling in HEK 293 Cell Line of Diverse Libraries Using Quantitative High-Throughput Screening; Potency, µM (titrated, usually from 115 µM), without a hit: at the highest dose activity change, negative = cytotoxicity, most hits filed as inhibitors; AID 1345083, 2018; HEK 293 viability, ATP luminescence (CellTiter-Glo), 48-72 h; 94,000 compounds, 6.6% hits; further: nearly all actives have a fitted effect of over 60% in size
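ATP-coupled CellTiter-Glo luminescence served as viability read-out, recorded 10 min after reagent addition at room temperature. HEK 293 cells, 250 cells/well, had been incubated with pintool-transferred compound for 48 or 72 hr at 37 degree Celsius.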
GPT2 inhibitor: Primary qHTS assay for inhibitors of Glutamate pyruvate transaminase 2 (GPT2); Recombinant GPT2, coupled pyruvate oxidase/HRP Amplex Red fluorescence; Potency, µM (highest dose often 57.7 µM), for inactives: top-dose activity change, negative = inhibition, usual class: inhibitors; 100,000 compounds, 0.25% hits; AID 1671188, 2021; further: nearly all actives have a fitted effect of over 60% in size
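Recombinant GPT2 (10ng/uL) with 250uM a-KG and 2mM L-alanine, 30 min at room temperature, in HEPES pH 7.5 buffer. Pyruvate detected by pyruvate oxidase/HRP/Amplex Red fluorescence after 30 min in the dark; AOA (50uM) as positive control.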
NPR1 antag: Natriuretic polypeptide receptor (hNpr1) antagonism - Primary qHTS | Atrial natriuretic peptide receptor 1 (Homo sapiens), P16066 | HEK293 hNpr1 GloSensor cGMP, ANP-stimulated luminescence | Potency, µM (series often up to 46.3 µM), without a hit: at the highest dose activity change, negative = inhibition, hits mostly inhibitors | 76,000 compounds, 1.6% hits | AID 1347048, 2019; calls by dose curve; further: nearly all actives have a fitted effect of over 60% in size
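Compound pre-incubated 30 min at room temperature on GloSensor-loaded HEK293 cells stably carrying hNpr1 and the pGS-40F cGMP biosensor. Stimulation uses hNppA at 0.1 nM final; luminescence is taken at baseline and 20 min post-agonist.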
FLuc inh: Firefly luciferase inhibition profiling of diverse chemical library using quantitative high-throughput screening | purified P. pyralis luciferase, luminescence, biochemical | Potency, µM (highest dose often 115 µM), most hits filed as inhibitors | 76,000 compounds, 2.5% hits | AID 1347043, 2019; further: nearly all actives have a fitted effect of over 65% in size
Target sequence (P08659 whole entry, looked up): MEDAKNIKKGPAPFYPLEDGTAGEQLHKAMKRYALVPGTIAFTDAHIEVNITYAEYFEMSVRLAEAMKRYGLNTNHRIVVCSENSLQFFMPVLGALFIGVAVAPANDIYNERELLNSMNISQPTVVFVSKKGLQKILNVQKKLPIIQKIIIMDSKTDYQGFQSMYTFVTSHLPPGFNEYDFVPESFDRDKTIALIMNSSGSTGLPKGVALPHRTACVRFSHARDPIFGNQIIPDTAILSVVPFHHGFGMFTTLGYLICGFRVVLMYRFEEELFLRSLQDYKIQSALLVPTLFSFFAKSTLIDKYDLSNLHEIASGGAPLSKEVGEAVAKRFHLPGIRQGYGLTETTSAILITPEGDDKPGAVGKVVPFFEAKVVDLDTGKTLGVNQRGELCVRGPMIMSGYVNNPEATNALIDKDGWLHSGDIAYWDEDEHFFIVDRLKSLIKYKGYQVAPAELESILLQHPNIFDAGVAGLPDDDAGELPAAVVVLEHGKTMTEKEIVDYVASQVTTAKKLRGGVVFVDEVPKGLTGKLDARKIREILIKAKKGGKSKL
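Biochemical qHTS: compound (6-point titration) added to 10uM D-luciferin plus 10uM ATP in Tris acetate pH 7.5 buffer with Mg, Tween-20 and BSA, then purified enzyme at 10nM; light output imaged.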
Active calls of the source: *; i = inactive; ? = inconclusive; . = not tested or not shown; [ ] = another dose, or the depositor's remark. Shown are actives, neighbours in structure and some others; about 10% of the full set was active somewhere. Unless noted, the call rests on the fitted dose curve; in most records, active means well fitted curve in the direction sought with a large enough effect; inconclusive means small, poorly fitted or top-dose-only effect, or another doubt; inactive means no such curve, though single readings can be large; an effect the other way counts as inactive or inconclusive. On the % scale 0 is the no-effect control and ±100 the full control effect; potency means the concentration at half of the fitted maximal effect.

SMILES	3T3 cytotox	HEK cytotox	GPT2 inhibitor	NPR1 antag	FLuc inh
CC(C)N1C[C@@H]2C[C@H]1C(=O)N(Cc1cccnc1)c1ccccc1O2	?	-12.2%[172 µM]	2.3%[88.5 µM]	0.3%[70.6 µM]	i
CC(C)NC(=O)C1COC2(CCN(C(=O)c3ccc(F)cc3F)CC2)N1C(=O)c1ccccc1 (centres undefined)	-9.5%	4.9%	i	3.0%	i
O=C1CC2(CCN(C(=O)C3CCN(C(=O)c4ccc(C(F)(F)F)cc4)C3)CC2)Oc2ccccc2N1 (centres undefined)	-20.9%	?	-38.0%	.	.
Cc1ccc(-c2noc([C@@H]3C[C@H](NS(=O)(=O)c4ccc(F)cc4)CN3C)n2)cc1	?	?	?	-22.2%[70.6 µM]	44.7µM*
O=C(c1ccn(C(F)F)n1)N1CCc2nc(-c3ccc(Cl)cc3)[nH]c2C1	?	89.1µM*	5.0%	-0.3%	?
CC(C)(C)c1ccc(-c2cc(C[C@H]3CNCC[C@H]3CC(=O)NCc3ccc(F)cc3)no2)cc1	25.1µM*	28.2µM*	i	1.3%	i
COc1ccc(-c2ccnc(-c3nnc(C)n3CCN3CCOCC3)c2)cc1OC	100µM*	-25.4%[172 µM]	i	0.6%[70.6 µM]	i
CCc1cccc(NC(=O)C2CCN(C(=O)c3ncn4c3COC(c3ccc(OC)cc3)C4)CC2)c1 (centres undefined)	-2.1%	-4.1%	4.0%	0.6%	?
O=C(NCCCc1ccccc1)c1ccc2nc(-c3cccnc3Cl)oc2c1	44.7µM*	?	0.4%[88.5 µM]	.	.
O=C(CN1CCCc2nc(-c3ccncc3)ncc2C1=O)NCCCN1CCOCC1	-3.5%	-9.5%	-11.6%	4.4%	i
O=C(CN1C(=O)NC2(CCOCC2)C1=O)Nc1ccc2c(c1)OCCO2	1.1%	1.9%	i	3.0%	44.7µM*
Cc1cc(F)ccc1-c1[nH]nc2ncc(-c3cccnc3)nc12	-29.3%[138 µM]	?	2.5%[88.5 µM]	-20.2%[70.6 µM]	i
CCOc1ccccc1C(=O)NC1CCN(c2cc(-c3ccc(OC)cc3)[nH]n2)CC1	35.5µM*	?	i	-18.9%	i
CCc1cccc(NC(=O)c2cc3n(n2)CC(c2ccc(Cl)cc2)OC3)c1 (centres undefined)	?	?	-6.7%	?	i
COC[C@H]1C[C@@H](NC(=O)c2nc3ccccc3s2)[C@H](O)[C@@H]1O	-6.8%[138 µM]	-5.3%[172 µM]	i	-9.5%[70.6 µM]	i
O=C1Nc2ccccc2CC12CCCN2Cc1ccc(C(F)(F)F)cc1 (centres undefined)	?	44.7µM*	-12.7%	.	.
COCCN1CCN(C[C@@H]2C=C(C)[C@H](Cc3nnc(-c4cccnc4)o3)C[C@H]2C(C)C)CC1	?	?	?	-3.9%	i
CN(CCc1ccccn1)[C@@H]1[C@H](O)[C@H](CO)O[C@@H]1CN(Cc1ccc(F)cc1)Cc1ccc(F)cc1	50.1µM*	35.5µM*	4.5%	-22.9%	i
Cc1ccccc1C1CCCN(C(=O)c2cnc(-c3cccnc3)nc2)C1 (centres undefined)	?	?	i	-11.1%	i
CN(C)c1ccc(CN2CCn3c(nn(-c4ccc(Cl)cc4)c3=O)C2)cc1	-23.9%	?	i	.	.
CCOC(=O)C(Cc1cccc(N2CCN(C(=O)c3ccccc3F)CC2)c1)OC (centres undefined)	-28.8%	?	.	.	.
COc1ccc(Cn2c(C3CCN(C(=O)c4cccc(Cl)c4)CC3)n[nH]c2=O)cc1	?	-16.0%	4.3%	1.8%	i
Cn1ccc(NC(=O)C2(C)CCc3cnc(NCc4ccccc4)nc32)n1 (centres undefined)	20µM*	?	3.9%[88.5 µM]	-5.3%[70.6 µM]	i
CN1CCOC[C@H]2CCN(S(=O)(=O)c3ccc4c(c3)OCCO4)C[C@H]21	-18.2%	-27.1%	i	.	.
CN(Cc1ccc(Oc2ncccn2)cc1)CC1CCN(CCc2ccc(F)cc2)CC1	50.1µM*	?	-3.7%	6.4%	i
SMILES	3T3 cytotox	HEK cytotox	GPT2 inhibitor	NPR1 antag	FLuc inh
COc1cc(-c2ccc(-c3nc(CC(C)C)no3)cn2)cc(OC)c1OC	?	?	3.7%	0.8%	i
CCCn1cc(CNC(=O)c2ccc3c(c2)n(CC)c(=O)c2ccnn23)c(C)n1	?	79.4µM*	i	-0.1%	i
Cc1noc(C)c1-c1cc2c(cc(C)n2CCN(C)C)c(-c2ccsc2)n1	?	-4.8%[172 µM]	-1.0%[88.5 µM]	3.6%[70.6 µM]	i
Cc1nc(C)c(C(=O)N2CC(Oc3ccc(-c4nc(-c5ccccc5)no4)cc3)C2)s1	-14.1%	?	i	-8.3%	12.6µM*
COCCNC(=O)C1CCCN1Cc1ccc(-c2cncnc2)cc1 (centres undefined)	-13.4%	-2.7%	3.9%	.	.
COc1cccc(C(O)c2nc(C(=O)Nc3ccc4c(c3)CC(=O)N4)c(C)o2)c1 (centres undefined)	?	100µM*	1.6%[88.5 µM]	1.2%[70.6 µM]	i
CC(C)(C)NC(=O)C[C@@H]1CCNC[C@@H]1Cc1cc(-c2ccc(C(C)(C)C)cc2)on1	22.4µM*	12.6µM*	-1.8%[88.5 µM]	-11.0%[70.6 µM]	i
O=C(Nc1ccc(Cl)cc1)N1CCCC(C(=O)N2CCCC(c3nc4ncccc4[nH]3)C2)C1 (centres undefined)	22.4µM*	?	-25.6%	.	.
COc1ccc(-c2noc([C@@H]3C[C@@H](O)CN3C3CCN(C)CC3)n2)cc1	-10.1%[174 µM]	-23.3%[172 µM]	2.6%[88.5 µM]	7.1%[70.6 µM]	70.8µM*
Cc1ccc(-c2noc([C@@H]3C[C@H](NS(=O)(=O)c4ccc5ccccc5c4)CN3C)n2)cc1	?	?	1.4%	-22.3%	20µM*
Cc1c(Cl)cccc1NC(=O)Cn1ccn2nc(-c3ccc(F)cc3)c(CO)c2c1=O	-15.1%	-3.3%	?	0.1%	i
O=C1c2c(nc(CNCc3ccc4c(c3)OCO4)n2Cc2ccccc2)NCCN1CCOc1ccccc1	39.8µM*	?	-16.7%	-14.4%	i
CN(C)c1ccc(CN2CCNc3cc(-c4ccccc4)ncc3C2)cc1	?	?	i	-3.1%[70.6 µM]	i
COC(=O)C1=C(C)N=C2SC=C(CC(=O)N3CCCC3)N2C1c1ccc(C)cc1C (centres undefined)	25.1µM*	?	?	?	i
Cc1ccc(Nc2ccnc(N3CCC(NC(=O)c4ccccc4F)CC3)n2)cc1	?	50.1µM*	i	.	.
O=C(C1CCCN1C(=O)c1ccccc1F)N1CCC(N2Cc3ccccc3C2=O)CC1 (centres undefined)	-7.8%	i	i	.	.
Cc1cc2nc3n(c(=O)c2n1CC(=O)Nc1cccc(Br)c1)CCCC3	-28.2%	?	i	?	i
O=C(Cc1ccccc1)N1CCC(c2noc(COc3ccc(F)cc3)n2)CC1	?	44.7µM*	?	.	.
